Common to all, as to experiment: protein-binding microarray (PBM); PBM: ~300 nM protein, 6 mM HEPES pH 7.8, 80 mM KCl, 0.5 mM EDTA, 0.5 mM EGTA, 6% glycerol, 35 ng/ul poly-dIdC, 1% milk, 1 h, room temperature; Ap Aiptasia and Nv Nematostella (sea anemones) / Co Capsaspora / Aq Amphimedon (sponge) / Dm Drosophila / Hu human; RHD is the Rel homology domain; high values mean tight binding
Common to all, as to details: dsDNA, one strand shown

One assay concerns the target T1, GST-Ap-NF-kB RHD (Exaiptasia pallida (Aiptasia), UniProt A0A913YAJ5 2-422).
T1 sequence: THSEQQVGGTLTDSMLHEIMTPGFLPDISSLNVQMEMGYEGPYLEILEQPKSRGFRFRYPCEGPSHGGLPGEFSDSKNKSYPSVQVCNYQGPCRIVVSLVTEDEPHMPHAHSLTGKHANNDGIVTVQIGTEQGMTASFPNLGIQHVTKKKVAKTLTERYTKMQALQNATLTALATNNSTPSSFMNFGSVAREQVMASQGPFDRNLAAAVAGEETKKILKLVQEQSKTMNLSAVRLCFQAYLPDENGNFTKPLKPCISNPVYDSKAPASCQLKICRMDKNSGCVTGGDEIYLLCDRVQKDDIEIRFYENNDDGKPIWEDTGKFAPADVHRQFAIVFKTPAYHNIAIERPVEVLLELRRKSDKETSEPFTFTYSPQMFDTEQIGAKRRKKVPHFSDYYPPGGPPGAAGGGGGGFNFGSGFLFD

Assay [1] has as its target T2, GST-Nv-NF-kB (Cys allele) (Nematostella vectensis, UniProt E5G601 2-411).
T2 sequence: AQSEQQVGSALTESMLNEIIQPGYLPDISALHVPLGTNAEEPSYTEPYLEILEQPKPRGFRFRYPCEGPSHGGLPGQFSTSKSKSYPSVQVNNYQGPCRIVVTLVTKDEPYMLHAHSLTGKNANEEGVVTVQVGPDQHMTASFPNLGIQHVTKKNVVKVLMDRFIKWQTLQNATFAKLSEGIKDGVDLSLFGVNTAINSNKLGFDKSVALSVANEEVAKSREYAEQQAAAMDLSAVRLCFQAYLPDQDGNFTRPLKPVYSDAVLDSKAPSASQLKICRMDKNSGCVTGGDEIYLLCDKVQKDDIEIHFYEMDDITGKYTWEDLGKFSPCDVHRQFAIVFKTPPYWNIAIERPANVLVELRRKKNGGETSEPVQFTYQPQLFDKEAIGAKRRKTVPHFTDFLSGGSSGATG

Another assay addresses T3, GST-Co-NF-kB (Capsaspora owczarzaki, UniProt F1ARL5 200-546).
T3 sequence: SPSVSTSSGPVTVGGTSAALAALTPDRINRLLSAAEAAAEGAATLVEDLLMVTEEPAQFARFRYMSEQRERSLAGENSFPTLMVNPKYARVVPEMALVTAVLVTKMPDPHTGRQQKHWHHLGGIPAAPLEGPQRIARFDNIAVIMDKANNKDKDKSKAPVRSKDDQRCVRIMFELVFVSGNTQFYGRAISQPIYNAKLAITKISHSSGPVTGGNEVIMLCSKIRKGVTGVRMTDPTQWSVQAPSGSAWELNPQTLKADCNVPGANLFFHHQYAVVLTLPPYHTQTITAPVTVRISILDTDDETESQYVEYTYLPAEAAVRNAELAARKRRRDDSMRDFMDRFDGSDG

The next assay concerns the target T4, GST-Dm-Relish (Drosophila melanogaster, UniProt Q94527 99-473).
T4 sequence: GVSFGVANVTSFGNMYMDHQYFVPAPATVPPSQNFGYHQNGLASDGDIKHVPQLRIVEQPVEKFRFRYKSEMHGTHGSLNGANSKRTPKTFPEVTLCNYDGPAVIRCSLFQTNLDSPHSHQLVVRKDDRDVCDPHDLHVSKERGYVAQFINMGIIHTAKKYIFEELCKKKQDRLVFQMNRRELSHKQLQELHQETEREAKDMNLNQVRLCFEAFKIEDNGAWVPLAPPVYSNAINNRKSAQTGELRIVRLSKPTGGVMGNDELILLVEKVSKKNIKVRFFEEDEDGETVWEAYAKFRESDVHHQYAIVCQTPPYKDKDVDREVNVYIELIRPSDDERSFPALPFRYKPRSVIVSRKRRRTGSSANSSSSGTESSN

Another assay has as its target T5, GST-Aq-NF-kB (Amphimedon queenslandica, UniProt A9Y5G7 2-389).
T5 sequence: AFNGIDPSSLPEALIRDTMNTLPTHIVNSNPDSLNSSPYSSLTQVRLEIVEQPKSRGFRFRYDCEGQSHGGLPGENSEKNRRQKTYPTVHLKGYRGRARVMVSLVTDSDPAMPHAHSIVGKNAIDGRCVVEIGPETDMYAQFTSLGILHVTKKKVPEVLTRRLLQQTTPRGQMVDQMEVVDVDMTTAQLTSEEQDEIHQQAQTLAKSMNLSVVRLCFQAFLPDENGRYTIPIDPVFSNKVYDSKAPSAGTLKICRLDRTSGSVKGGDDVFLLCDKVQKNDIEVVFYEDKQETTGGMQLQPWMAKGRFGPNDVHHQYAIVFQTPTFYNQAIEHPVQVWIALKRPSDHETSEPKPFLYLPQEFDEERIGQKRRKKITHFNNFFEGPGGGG

“CCGATTAACATCAGGCGTCCCCCTGATGTTAATCGGGTCTTGATTCGCTTGACGCTGCTG”: the binding signal in the assay with GST-Ap-NF-kB RHD was 5.61 z-score; in assay [1], 5.07 z-score; with GST-Co-NF-kB it was 4.12 z-score; in the assay with GST-Dm-Relish, 3.92 z-score; in the assay with GST-Aq-NF-kB it was 4.77 z-score.

For “CCGATTAACATCAGGGAAACTCATGATGTTAATCGGGTCTTGATTCGCTTGACGCTGCTG”, the binding signal with GST-Ap-NF-kB RHD turned out to be 3.29 z-score; in assay [1], 4.53 z-score; with GST-Co-NF-kB, 3.68 z-score; with GST-Dm-Relish, 1.31 z-score; with GST-Aq-NF-kB it was 4.27 z-score.

In the case of “CCGATTAACATCAGGGAATCTCATGATGTTAATCGGGTCTTGATTCGCTTGACGCTGCTG”, the binding signal in the assay with GST-Ap-NF-kB RHD came out at 2.33 z-score; in assay [1], 3.41 z-score; in the assay with GST-Co-NF-kB it was 1.96 z-score; in the assay with GST-Dm-Relish, 1.4 z-score; with GST-Aq-NF-kB it was 3.46 z-score.

On to “CCGATTAACATCACGGAGTCCCCTGATGTTAATCGGGTCTTGATTCGCTTGACGCTGCTG”, for which the binding signal with GST-Ap-NF-kB RHD was found to be 6.33 z-score; in assay [1], 4.74 z-score; with GST-Co-NF-kB, 2.46 z-score; with GST-Dm-Relish it was 7.32 z-score; with GST-Aq-NF-kB it was 4.65 z-score.

On to “CCGATTAACATCAAGGGGTCCCCTGATGTTAATCGGGTCTTGATTCGCTTGACGCTGCTG”, for which the binding signal was 5.55 z-score with GST-Ap-NF-kB RHD; 3.3 z-score in assay [1]; 1.66 z-score with GST-Co-NF-kB; 6.15 z-score with GST-Dm-Relish; 4.02 z-score with GST-Aq-NF-kB.

Take “CCGATTAACATCAGAAAATCCCATGATGTTAATCGGGTCTTGATTCGCTTGACGCTGCTG”: the binding signal with GST-Ap-NF-kB RHD was 4.49 z-score; in assay [1], 4.29 z-score; with GST-Co-NF-kB it was 1.54 z-score; with GST-Dm-Relish it was 7.07 z-score; in the assay with GST-Aq-NF-kB it was 4.36 z-score.

Take “CCGATTAACATCAGGGGGGGTCATGATGTTAATCGGGTCTTGATTCGCTTGACGCTGCTG”: the binding signal with GST-Ap-NF-kB RHD is 3.99 z-score; in assay [1], 2.96 z-score; with GST-Co-NF-kB, 3.31 z-score; with GST-Dm-Relish it was 3.85 z-score; with GST-Aq-NF-kB, 3.54 z-score.

Regarding “CCGATTAACATCAAATTCCCACTTGATGTTAATCGGGTCTTGATTCGCTTGACGCTGCTG”, the binding signal with GST-Ap-NF-kB RHD was determined as 2.15 z-score; in assay [1] it was 4.13 z-score; in the assay with GST-Co-NF-kB, 2.26 z-score; with GST-Dm-Relish it was 4.38 z-score; with GST-Aq-NF-kB it was 2.47 z-score.

For “CCGATTAACATCACGTAAATCCCTGATGTTAATCGGGTCTTGATTCGCTTGACGCTGCTG”, the binding signal with GST-Ap-NF-kB RHD was 2.65 z-score; in assay [1] it was 2.8 z-score; with GST-Co-NF-kB it was 1.01 z-score; in the assay with GST-Dm-Relish, 7.13 z-score; with GST-Aq-NF-kB, 3.3 z-score.

As to “CCGATTAACATCAATTTCCCGCCTGATGTTAATCGGGTCTTGATTCGCTTGACGCTGCTG”, the binding signal with GST-Ap-NF-kB RHD turned out to be 2.79 z-score; in assay [1] it was 3.63 z-score; in the assay with GST-Co-NF-kB it was 3.64 z-score; with GST-Dm-Relish it was 1.31 z-score; in the assay with GST-Aq-NF-kB, 2.64 z-score.

As for “CCGATTAACATCAATATTTACCCTGATGTTAATCGGGTCTTGATTCGCTTGACGCTGCTG”, the binding signal with GST-Ap-NF-kB RHD was found to be 1.68 z-score; in assay [1], 3.08 z-score; with GST-Co-NF-kB, 3.33 z-score; in the assay with GST-Dm-Relish, 1.66 z-score; with GST-Aq-NF-kB it was 2.34 z-score.

Regarding “CCGATTAACATCAGGGGAAGGTATGATGTTAATCGGGTCTTGATTCGCTTGACGCTGCTG”, the binding signal is 3.33 z-score with GST-Ap-NF-kB RHD; 4.71 z-score in assay [1]; 5.15 z-score in the assay with GST-Co-NF-kB; 2.58 z-score in the assay with GST-Dm-Relish; 3.96 z-score with GST-Aq-NF-kB.

With “CCGATTAACATCAGGGATTCCCATGATGTTAATCGGGTCTTGATTCGCTTGACGCTGCTG”, the binding signal with GST-Ap-NF-kB RHD is 4.88 z-score; in assay [1] it was 4.61 z-score; with GST-Co-NF-kB, 2.91 z-score; in the assay with GST-Dm-Relish, 10 z-score; in the assay with GST-Aq-NF-kB, 6.04 z-score.

“CCGATTAACATCAGGGAATTGTATGATGTTAATCGGGTCTTGATTCGCTTGACGCTGCTG”: the binding signal in the assay with GST-Ap-NF-kB RHD was 2.85 z-score; in assay [1], 4.78 z-score; with GST-Co-NF-kB, 3.1 z-score; with GST-Dm-Relish, 1.21 z-score; with GST-Aq-NF-kB it was 4.7 z-score.
